The target in assay [1] is Luciferin 4-monooxygenase (Photinus pyralis) (UniProt P08659). Nature of the assay: Biochemical firefly luciferase enzyme assay for NPC (AID 624030).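 Also: purified P. pyralis luciferase at 10 nM with luciferin and ATP substrate; nearly all actives have a fitted effect of over 70% in size.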 The procedure, abridged:
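Purified P. pyralis luciferase at 10 nM in 50 mM Tris Acetate (final), luminescence read within 5 minutes of enzyme addition to compounds. Activity normalised to PTC124 versus DMSO; concentration-response curves classed by r2, magnitude and activity.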

A short description of assay [2]: S16 Schwann cell PMP22 intronic element firefly luciferase assay (AID 624032). Also: nearly all actives have a fitted effect of over 30% in size. The procedure, abridged:
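Rat S16 Schwann cells stably carrying firefly luciferase driven by a PMP22 intronic element, in 10% FBS, treated 24 h at 37 C. ONE-Glo luminescence normalized to PTC124 control and DMSO (0%); curves classed by r2, magnitude and activity.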

Assay [3] can be described thus: S16 Schwann cell PMP22 intronic element beta-lactamase assay (AID 624044; calls by dose curve; also: nearly all actives have a fitted effect of over 15% in size). In short, it runs like this:
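Beta-lactamase reporter under a PMP22 intronic regulatory element in stable S16 rat Schwann cells; 24 h compound exposure. 460 nm blue signal normalized between DMSO (0%) and potassium clavulanate, with 535 nm FRET tracking viability; curves classed by r2 and response.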

Another assay deals with ATS95. The experiment in a line: qHTS profiling for inhibitors of Plasmodium falciparum proliferation (AID 504749). Also: nearly all actives have a fitted effect of over 60% in size. Also: potency is read from the fitted curve at half-maximal effect. The settings on record: P. falciparum in erythrocytes, SYBR Green DNA, 72 h; series mostly up to 12.8 µM. In short, it runs like this: (§1)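 SYBR Green fluorescence (ex 485 nm, em 535 nm) reports parasite DNA after 72 h compound exposure of infected red cells at 0.3% parasitemia, 2.5% hematocrit; signal normalized to 0.29 uM artemisinin and vehicle wells.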
(In general: In qHTS, concentration-response curves come from the screen itself.)

Another assay has as its system CP201. The description is as above. The settings on record: P. falciparum in erythrocytes, SYBR Green DNA, 72 h; series mostly up to 12.8 µM. The procedure, abridged: as §1
The next assay has as its system CP237. The description is as above. The following applies: P. falciparum in erythrocytes, SYBR Green DNA, 72 h; series mostly up to 12.8 µM. The procedure, abridged: as §1
In another assay the test system is CP247. The assay is described as above. The following applies: P. falciparum in erythrocytes, SYBR Green DNA, 72 h; series mostly up to 12.8 µM. The procedure, abridged:
as §1

Another assay deals with CP260. The description is as above. The settings on record: P. falciparum in erythrocytes, SYBR Green DNA, 72 h; series mostly up to 12.8 µM. In short, it runs like this: as §1
A further assay concerns CP262. The assay is described as above. The following applies: P. falciparum in erythrocytes, SYBR Green DNA, 72 h; series mostly up to 12.8 µM. In short, it runs like this:
as §1

For the next assay, the system named is CP265. Described as above. The settings on record: P. falciparum in erythrocytes, SYBR Green DNA, 72 h; series mostly up to 12.8 µM. The procedure, abridged: as §1
For another assay, the system named is CP269. The description is as above. The following applies: P. falciparum in erythrocytes, SYBR Green DNA, 72 h; series mostly up to 12.8 µM. In short, it runs like this:
as §1

The next assay relates to CP291. Described as above. The settings on record: P. falciparum in erythrocytes, SYBR Green DNA, 72 h; series mostly up to 12.8 µM. The procedure, abridged:
as §1

In another assay the test system is CP305. The description is as above. The settings on record: P. falciparum in erythrocytes, SYBR Green DNA, 72 h; series mostly up to 12.8 µM. The procedure, abridged: as §1
For the next assay, the system named is CP325. The assay is described as above. The following applies: P. falciparum in erythrocytes, SYBR Green DNA, 72 h; series mostly up to 12.8 µM. The procedure, abridged: as §1
The next assay has as its system CP329. Described as above. The following applies: P. falciparum in erythrocytes, SYBR Green DNA, 72 h; series mostly up to 12.8 µM. In short, it runs like this:
as §1

The subject of the next assay is DIV14. Described as above. The following applies: P. falciparum in erythrocytes, SYBR Green DNA, 72 h; series mostly up to 12.8 µM. The procedure, abridged:
as §1

The test system of a further assay is DIV30. Described as above. The following applies: P. falciparum in erythrocytes, SYBR Green DNA, 72 h; series mostly up to 12.8 µM. In short, it runs like this: as §1
In another assay the test system is ICS. The description is as above. The settings on record: P. falciparum in erythrocytes, SYBR Green DNA, 72 h; series mostly up to 12.8 µM. The procedure, abridged:
as §1

The subject of a further assay is P94_40. Described as above. The following applies: P. falciparum in erythrocytes, SYBR Green DNA, 72 h; series mostly up to 12.8 µM. The procedure, abridged:
as §1

The test system of another assay is TAB165. The assay is described as above. The following applies: P. falciparum in erythrocytes, SYBR Green DNA, 72 h; series mostly up to 12.8 µM. The procedure, abridged: as §1

Results filed as inconclusive are left out. The source made the active and inactive calls. Unless noted, calls follow the shape of the dose curve; as a rule, active = well fitted curve in the direction sought with a large enough effect; inconclusive = small, poorly fitted or top-dose-only effect, or another doubt; inactive = no such curve, though single readings can be large; an effect the other way counts as inactive or inconclusive.

Chain of Luciferin 4-monooxygenase (Photinus pyralis) (P08659 whole entry, looked up): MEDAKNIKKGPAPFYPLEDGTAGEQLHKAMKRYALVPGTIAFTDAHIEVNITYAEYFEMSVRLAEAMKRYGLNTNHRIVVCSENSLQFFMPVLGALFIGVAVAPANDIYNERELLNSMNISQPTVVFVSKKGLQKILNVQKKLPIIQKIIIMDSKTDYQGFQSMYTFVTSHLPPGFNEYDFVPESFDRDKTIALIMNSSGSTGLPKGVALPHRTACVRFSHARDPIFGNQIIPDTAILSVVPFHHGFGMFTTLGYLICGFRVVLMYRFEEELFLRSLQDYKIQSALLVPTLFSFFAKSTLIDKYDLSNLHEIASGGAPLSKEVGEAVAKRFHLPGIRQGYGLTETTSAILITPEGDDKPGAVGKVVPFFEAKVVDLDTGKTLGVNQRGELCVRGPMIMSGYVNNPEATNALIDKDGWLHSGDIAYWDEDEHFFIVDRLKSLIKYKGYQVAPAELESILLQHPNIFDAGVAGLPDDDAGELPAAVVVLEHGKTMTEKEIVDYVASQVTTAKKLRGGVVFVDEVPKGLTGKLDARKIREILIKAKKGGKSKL

Take `CCN[C@@H]1C[C@H](N)[C@H](O[C@H]2OC(CN)=CC[C@H]2N)[C@@H](O)[C@H]1O[C@H]1OC[C@@](C)(O)[C@@H](NC)[C@@H]1O`: the Potency entry (in assay [1]; in [2]; in assay [3]; in the assay with ATS95; in the assay on CP201; with CP237) was “inactive” throughout. Besides, the Potency entry with CP247, in the assay on CP260, in the assay on CP262, with CP265, in the assay on CP269 and in the assay on CP291 was “inactive” throughout. The Potency entry in the assay on CP305, in the assay on CP325, in the assay with CP329, in the assay on DIV14, in the assay on DIV30 and in the assay on ICS was “inactive” throughout. In addition, the Potency entry in the assay on P94_40 and with TAB165 was “inactive” each time.
As to `c1ccc2c(c1)CCC[C@@H]2C1=NCCN1`, the Potency entry (in assay [1]; in [2]; with ATS95; with CP201; in the assay on CP237; in the assay on CP247) was “inactive” in each case. For the same molecule, the Potency result in the assay on CP260, in the assay on CP262, in the assay with CP265, with CP269, with CP291 and in the assay with CP305 was “inactive” in each case. In addition, the Potency entry in the assay with CP325, with CP329, with DIV14, in the assay with DIV30, with ICS and in the assay on P94_40 was “inactive” throughout. Moreover, the Potency result in the assay on TAB165 was “inactive”.
Turning to `Cc1cccc(C)c1NC(=O)[C@H](C)N`, the Potency result (in [1]; in [2]; in assay [3]; in the assay with ATS95; in the assay on CP237; in the assay with CP247) was “inactive” in each case. Further, the Potency result in the assay on CP260, with CP265, in the assay on ICS, in the assay with P94_40 and in the assay with TAB165 was “inactive” throughout.
For the molecule `COc1ccccc1OC[C@H](O)CO`, the Potency result (in assay [1]; in assay [2]; in [3]; in the assay on ATS95; in the assay with CP201; in the assay with CP237) was “inactive” each time. The Potency entry in the assay on CP247, in the assay with CP260, in the assay on CP262, with CP265, in the assay with CP269 and in the assay on CP291 was “inactive” in each case. Further, the Potency result in the assay with CP305, in the assay with CP325, in the assay with CP329, in the assay with DIV14, with DIV30 and in the assay with ICS was “inactive” in each case. For the same molecule, the Potency result in the assay with P94_40 and in the assay with TAB165 was “inactive” in each case.
As for `Cc1ccc2c(c1)c1c3n2CCN[C@H]3CCC1`, the Potency result (in assay [2]; in assay [3]; in the assay on ATS95; with CP201; with CP247; in the assay with CP260) was “inactive” throughout. The Potency entry in the assay with CP262, in the assay with CP269, with CP291, in the assay with CP305, in the assay with CP325 and with CP329 was “inactive” each time. Further, the figures for the Potency with CP237 and with DIV14 were 12.6 µM (active) and 6.01 µM (active), respectively.
Take `Cc1ncc([N+](=O)[O-])n1C[C@H](O)CCl`: the Potency entry (in assay [3]; with ATS95; with CP201; with CP237; in the assay on CP247; in the assay with CP260) was “inactive” throughout. In addition, the Potency entry in the assay with CP262, in the assay with CP265, in the assay on CP269, with CP291, in the assay on CP305 and in the assay with CP325 was “inactive” in each case. The Potency entry with CP329, in the assay with DIV14, in the assay with DIV30, with ICS, in the assay with P94_40 and in the assay on TAB165 was “inactive” throughout.
Regarding `CCN[C@@H]1CN(CCCOC)S(=O)(=O)c2sc(S(N)(=O)=O)cc21`, the Potency result (in assay [1]; in assay [2]; in assay [3]; with ATS95; with CP201; in the assay with CP237) was “inactive” in each case. For the same molecule, the Potency result in the assay on CP247, with CP260, in the assay on CP262, in the assay with CP265, in the assay with CP269 and with CP291 was “inactive” throughout. Also, the Potency entry in the assay on CP305, with CP325, with CP329, in the assay with DIV14, in the assay on DIV30 and with ICS was “inactive” throughout. Also, the Potency result with TAB165 is “inactive”.

Values taken from PubChem BioAssay (NCATS).
